In all, about 5,500 compounds went through this assay and about 2,000 (36%) were called active. Not shown: some 18% with an inconclusive outcome. No stated cut-off is given here; in the data, active means normalized growth mostly below about 0.91 (no sharp cut-off); inconclusive means no clear call, values can overlap the other calls; inactive means mostly above about 0.92. The list shows a part of the results.
Test: chemical genetic growth profiling, strain panel (AID 1159580);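 further: tested at 20 µM; growth read once vehicle control cultures reached saturation at 30 °C; 1 = growth at the plate median or of vehicle wells; lower values mean less growth of the strain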
Conditions: growth OD
[1] = S. cerevisiae deletion strains, locus YAL013W, strain DEP1, hits give low values
[2] = S. cerevisiae deletion strains, locus YBR229C, strain ROT2, hits give low values
[3] = S. cerevisiae deletion strains, locus YDL101C, strain DUN1, hits give low values
[4] = S. cerevisiae deletion strains, locus YDL134C, strain PPH21, hits give low values
[5] = S. cerevisiae deletion strains, locus YDR150W, strain NUM1, hits give low values
[6] = S. cerevisiae deletion strains, locus YEL061C, strain CIN8, hits give low values
[7] = S. cerevisiae deletion strains, locus YGR078C, strain PAC10, hits give low values
[8] = S. cerevisiae deletion strains, locus YHR030C, strain SLT2, hits give low values
[9] = S. cerevisiae deletion strains, locus YHR087W, strain rtc3, hits give low values
[10] = S. cerevisiae deletion strains, locus YJR043C, strain POL32, hits give low values
[11] = S. cerevisiae deletion strains, locus YJR075W, strain HOC1, hits give low values
[12] = S. cerevisiae deletion strains, locus YLR039C, strain RIC1, hits give low values
[13] = S. cerevisiae deletion strains, locus YLR058C, strain SHM2 (second series), hits give low values
[14] = S. cerevisiae deletion strains, locus YLR085C, strain ARP6, hits give low values
[15] = S. cerevisiae deletion strains, locus YLR262C, strain YPT6, hits give low values
[16] = S. cerevisiae deletion strains, locus YML094W, strain GIM5, hits give low values
[17] = S. cerevisiae deletion strains, locus YMR219W, strain ESC1, hits give low values
[18] = S. cerevisiae deletion strains, locus YMR263W, strain SAP30, hits give low values
[19] = S. cerevisiae deletion strains, locus YMR307W, strain GAS1, hits give low values
[20] = S. cerevisiae deletion strains, locus YNL153C, strain GIM3, hits give low values
[21] = S. cerevisiae deletion strains, locus YNL298W, strain CLA4 (second series), hits give low values
[22] = S. cerevisiae deletion strains, locus YNL322C, strain KRE1, hits give low values
[23] = S. cerevisiae deletion strains, locus YNR030W, strain Alg12, hits give low values
[24] = S. cerevisiae deletion strains, locus YOL006C, strain TOP1, hits give low values
[25] = S. cerevisiae deletion strains, locus YPL055C, strain LGE1, hits give low values
[26] = S. cerevisiae deletion strains, locus YPL241C, strain CIN2, hits give low values
[27] = S. cerevisiae deletion strains, locus YPR135W, strain CTF4, hits give low values

Measured: normalized growth

Cc1ccc(=O)n(Cc2ccc(Cl)c(Cl)c2)n1
inactive: [1] 0.989 | [2] 1.01 | [3] 0.958 | [4] 0.989 | [5] 0.968 | [6] 1 | [7] 0.977 | [8] 0.892 | [9] 1.01 | [10] 0.966 | [11] 0.986 | S. cerevisiae deletion strains, locus YKL190W, strain CNB1, hits give low values 0.988 | [12] 0.921 | [13] 0.986 | [14] 0.938 | [15] 0.913 | [16] 0.974 | [17] 0.992 | [18] 0.99 | [19] 1.06 | [20] 0.949 | [21] 0.954 | [22] 0.988 | [23] 0.988 | [24] 0.899 | [25] 1.03 | [26] 0.985 | [27] 0.918

O=C1CCCN1c1ccc(Cl)c(Cl)c1
inactive: [1] 0.987 | [2] 0.977 | [3] 0.939 | [4] 0.969 | [5] 0.968 | [6] 0.933 | [7] 0.976 | [8] 0.8 | [9] 0.989 | [10] 0.97 | [11] 0.983 | [12] 0.916 | [13] 0.988 | [14] 0.894 | [15] 0.949 | [17] 0.988 | [18] 0.984 | [19] 0.9 | S. cerevisiae deletion strains, locus YNL128W, strain TEP1, hits give low values 0.94 | [20] 0.95 | [21] 0.911 | [22] 0.974 | [23] 0.96 | [24] 0.748 | [25] 0.889 | [27] 0.913 | S. cerevisiae strains, strain wild type, hits give low values 0.978
active: [16] 0.853 | [26] 0.847

O=C(Cc1ccc(Cl)c(Cl)c1)OCCN1CCCC1
inactive: S. cerevisiae deletion strains, locus YAL040C, strain CLN3, hits give low values 1.02 | S. cerevisiae deletion strains, locus YDR363W, strain ESC2, hits give low values 1.02 | S. cerevisiae deletion strains, locus YER002W, strain NOP16, hits give low values 0.997 | [7] 0.994 | [20] 0.999 | S. cerevisiae deletion strains, locus YNL175C, strain NOP13, hits give low values 1.02 | S. cerevisiae deletion strains, locus YNL197C, strain WHI3, hits give low values 1 | S. cerevisiae deletion strains, locus YNL224C, strain SQS1, hits give low values 1.01 | [22] 0.99 | S. cerevisiae deletion strains, locus YOR083W, strain WHI5 (second series), hits give low values 1.03

— PubChem BioAssay AID1159580 (chemical genetic matrix, 2015)
